This is an account of results in the supplement of paper PMC12067926.

This assay concerns Bacillus 1 (Bacillus foraminis). The assay can be described thus: relative growth (AUC of 72 h growth curve relative to DMSO control, dAUC) (ratio); higher = more growth (less inhibition), active = hit call of the paper. As to conditions: 20 µM;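 active = growth AUC significantly below the DMSO wells by Dunnett test; inactive = the rest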. The method, then: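 Environmental bacterial isolates (Iceland stream sediment and Silwood Park soil) and whole stream-sediment communities were grown in LB from a 1:100 dilution with each pesticide at 20 µM (1% DMSO). A600 was read hourly for 72 h and the area under a spline-fitted growth curve (AUC) was computed. dAUC is the mean AUC of 3 biological replicates divided by the mean AUC of the DMSO controls. Significance was tested by Dunnett's test against the DMSO control.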
In the case of `N#Cc1cc(Br)c(O)c(Br)c1`, the relative growth is 0.916 (inactive).
In the case of `CN(C)C(CSS(=O)(=O)O)CSS(=O)(=O)O`, the relative growth is 1.07 (inactive).
The value for `CC(C)N(C)S(=O)(=O)NC(=O)c1cc(-n2c(=O)cc(C(F)(F)F)n(C)c2=O)c(F)cc1Cl` was 0.998 (inactive).
The value for `Nc1c(Cl)c(F)nc(OCC(=O)O)c1Cl` was 1.02 (inactive); that for `C#CCOc1ccc(CCNC(=O)C(OCC#C)c2ccc(Cl)cc2)cc1OC` (stereo not given) was 1.06 (inactive); that for `CCOCn1c(-c2ccc(Cl)cc2)c(C#N)c(Br)c1C(F)(F)F` was 1.1 (inactive).
Regarding `COc1cccc(C(=O)NN(C(=O)c2cc(C)cc(C)c2)C(C)(C)C)c1C`, the relative growth was 0.966 (inactive).
The value for `CO/C=C(/C(=O)OC)c1ccccc1Oc1cc(Oc2ccccc2C#N)ncn1` was 1.03 (inactive); that for `CO/N=C(/C(=O)OC)c1ccccc1CO/N=C(\C)c1cccc(C(F)(F)F)c1` was 0.972 (inactive); that for `CC(COc1ccc(Oc2ccccc2)cc1)Oc1ccccn1` (stereo not given) was 1.07 (inactive).
The value for `CC1=NNC(=O)N(/N=C/c2cccnc2)C1` was 1.16 (inactive).
The value for `CCC(C)c1ccccc1OC(=O)NC` (stereo not given) was 1.07 (inactive); that for `N#Cc1sc2c(=O)c3ccccc3c(=O)c=2sc1C#N` was 0.97 (inactive).
Take `CC(C)(C)[C@@H](O)[C@H](Oc1ccc(Cl)cc1)n1cncn1`: the relative growth was 1.03 (inactive).
Take `CCCCC(C#N)(Cn1cncn1)c1ccc(Cl)cc1` (stereo not given): the relative growth was 0.889 (inactive).
The value for `CC[C@H](C)[C@H]1O[C@]2(C=C[C@@H]1C)C[C@@H]1C[C@@H](C/C=C(\C)[C@@H](O[C@H]3C[C@H](OC)[C@@H](O[C@H]4C[C@H](OC)[C@@H](O)[C@H](C)O4)[C@H](C)O3)[C@@H](C)/C=C/C=C3\CO[C@@H]4[C@H](O)C(C)=C[C@@H](C(=O)O1)[C@]34O)O2.CO[C@H]1C[C@H](O[C@H]2[C@H](C)O[C@@H](O[C@@H]3/C(C)=C/C[C@@H]4C[C@@H](C[C@]5(C=C[C@H](C)[C@@H](C(C)C)O5)O4)OC(=O)[C@@H]4C=C(C)[C@@H](O)[C@H]5OC/C(=C\C=C\[C@@H]3C)[C@]54O)C[C@@H]2OC)O[C@@H](C)[C@@H]1O` was 0.944 (inactive).
The value for `Cc1nnc(-c2ccccc2)c(=O)n1N` was 0.881 (inactive); that for `CC[C@H](C)C1O[C@]2(C=C[C@@H]1C)C[C@@H]1C[C@@H](C/C=C(\C)[C@@H](O[C@H]3C[C@H](OC)[C@@H](O[C@H]4C[C@H](OC)[C@H](NC)[C@H](C)O4)[C@H](C)O3)[C@@H](C)/C=C/C=C3\CO[C@@H]4[C@H](O)C(C)=C[C@@H](C(=O)O1)[C@]34O)O2` (stereo not given in full) was 0.928 (inactive).
As to `CCOc1ccc(C(C)(C)COCc2cccc(Oc3ccccc3)c2)cc1`, the relative growth is 0.954 (inactive).
The value for `CC(Oc1ccc(Oc2nc3ccc(Cl)cc3o2)cc1)C(=O)O` (stereo not given) was 1.02 (inactive); that for `CCOC(=O)CC(SP(=S)(OC)OC)C(=O)OCC` (stereo not given) was 1.05 (inactive); that for `CSc1nnc(C(C)(C)C)c(=O)n1N` was 0.94 (inactive).
In the case of `CS(=O)(=O)NC(=O)c1cc(Oc2ccc(C(F)(F)F)cc2Cl)ccc1[N+](=O)[O-]`, the relative growth is 1.04 (inactive).
The value for `C/C(=N\C#N)N(C)Cc1ccc(Cl)nc1` was 0.921 (inactive); that for `CCOc1cc(Oc2ccc(C(F)(F)F)cc2Cl)ccc1[N+](=O)[O-]` was 0.956 (inactive).
The value for `Oc1ccc(Cl)cc1Cc1cc(Cl)ccc1O` was 0.81 (inactive).
The value for `CC(C)N(C(=O)COc1nnc(C(F)(F)F)s1)c1ccc(F)cc1` was 0.999 (inactive); that for `CC(C1CC1)C(O)(Cn1cncn1)c1ccc(Cl)cc1` (stereo not given) was 1.09 (inactive); that for `CCOP(=S)(OCC)Oc1cc(C)nc(C(C)C)n1` was 0.963 (inactive).
On to `COCC(C)N(C(=O)CCl)c1c(C)csc1C` (stereo not given), for which the relative growth was 0.948 (inactive).
The value for `COP(=O)(NC(C)=O)SC` (stereo not given) was 1.02 (inactive); that for `Cc1c(COC(=O)[C@@H]2[C@H](/C=C(\Cl)C(F)(F)F)C2(C)C)cccc1-c1ccccc1` (racemic) was 0.976 (inactive).
The value for `CC1(C)C(C=C(Cl)Cl)C1C(=O)OC(C#N)c1ccc(F)c(Oc2ccccc2)c1` (stereo not given) was 0.94 (inactive); that for `CC1(C)[C@H](C(=O)O[C@H](C#N)c2cccc(Oc3ccccc3)c2)[C@@H]1C=C(Br)Br` was 1.1 (inactive); that for `O=C(O)COc1ccc(Cl)cc1Cl` was 1.09 (inactive).
Turning to `COP(=S)(OC)Oc1nc(Cl)c(Cl)cc1Cl`, the relative growth was 1.08 (inactive).
The value for `Cc1nc(N(C)C)nc(OC(=O)N(C)C)c1C` was 0.959 (inactive).
For `CNC(=O)c1cc(Cl)cc(C)c1NC(=O)c1cc(Br)nn1-c1ncccc1Cl`, the relative growth was 1.01 (inactive).
The value for `CCNc1nc(Cl)nc(NC(C)C)n1` was 0.997 (inactive); that for `COP(=O)(OC)OC=C(Cl)Cl` was 0.941 (inactive).
